Measurements as given in PubChem BioAssay (NCI).
The panel holds about 83,000 compounds, 20% with a hit somewhere; the sample as a whole holds those more often.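 In brief: 96-well plates, 48 h treatment, single concentration, percent growth endpoint.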 A number with no mark means an inactive call. The source made the active and inactive calls. Rule for the calls: active = growth percent below 10; inactive = the rest.

Tested on: IGROV1 ovarian
Assay: NCI-60 one-dose screen, 48 h (100 = growth as untreated, 0 = no growth, -100 = all killed)
Conditions: 10 µM unless noted

SMILES	growth
CC(C)(CNC1CCCCC1)OC(=O)c1ccccc1	106%
COC(=O)c1ccc2[nH]c(O)c(C(=Nc3ccc(N(C)C(=O)CN4CCN(C)CC4)cc3)c3ccc4c(c3)OCO4)c2c1	4.12% (active)
O=C(/C=C\c1ccc(NCc2ccc(C(=O)O)cc2)cc1)CCl	90.4%
CCCCCCC(C)N(CC(C)(C)O)C(=O)c1ccc([N+](=O)[O-])cc1 (stereo unspecified)	88.1%
C=CN(C)S(C)(=O)=O	51.5%
CCCCCCC(C(=O)OCC)(C(=O)OCC)C1CCCCCC1	102%
CCOC(=O)NC1=NCC(C)(C)S1	111%
Cc1ccc2c(c1)C(=O)CCS2	104%
S=C(N/N=C/c1cc(Cl)cc(Cl)c1)NC12CC3CC(CC(C3)C1)C2	78.1%
COC(=O)C(N)CC(C)C (stereo unspecified)	115%
O=C(Nc1ccc(Cl)c(Cl)c1)O/N=C\c1c(Cl)ccc([N+](=O)[O-])c1Cl	-45.8% (active)
O=C(/C=C/c1ccc(Cl)cc1)c1ccc(Cl)cc1	88.1%
O=C(Nc1cccc(Cn2c(=O)[nH]c3ccc(Oc4ncccn4)cc3c2=O)c1)c1cccc(F)c1	78.2%
CC(=O)c1ccc2c(c1)c1ccccc1n2C	87.6%
CCC(C)CC(N)O (stereo unspecified)	118%
COc1cc2ncnc(-n3ncc4cc(NC(=O)Nc5ccccc5)ccc43)c2cc1OC	5.95% (active)
O=C(O)CS(=O)c1ccc(Cl)cc1 (stereo unspecified)	115%
O=C1C(=O)c2ccccc2C(O)=C1CCCc1ccc(Oc2ccccc2)cc1	34.7%
O=C1C(Br)=CC2C1C1C3CCC3C2(Br)C12OCCO2 (stereo unspecified)	36.7%

SMILES	growth
CC1(C)NC(=S)NC1=O	116%
CCCCCCCCCCC1OC(C)CC(C)O1 (stereo unspecified)	109%
O=C1C=C(OCC=C(C(F)(F)F)C(F)(F)F)c2ccccc2C1=O	-12.4% (active)
CCOC1=C(Cl)C(=O)C(OCC)=C(Cl)C1=O	99.1%
O=C(NCCO)C(F)(F)F	106%
Oc1ccc(Br)cc1/C=N/NC(=S)NC12CC3CC(CC(C3)C1)C2	5.57% (active)
COc1cc(N2C(=O)C=CC2=O)ccc1N1C(=O)C=CC1=O	115%
c1cc[c]([Bi]([c]2ccccc2)[c]2ccccc2)cc1	107%
O=C(CN1C(=O)NC(c2ccccc2)(c2ccccc2)C1=O)c1ccc(N2CCCC2)cc1	85.5%
CC(O)CN(CCO)CCN(CCO)CC(C)O (stereo unspecified)	115%
CNc1ccc(Nc2ccc(S(=O)(=O)O)cc2)c2c1C(=O)c1ccccc1C2=O	105%
Cc1ccc(S(=O)(=O)NC(CCC(=O)Nc2ccccc2)C(=O)Nc2ccccc2)cc1 (stereo unspecified)	-25.1% (active)
COC1(OC)N=C(N)C2(C#N)C3(C(=O)Nc4ccccc43)C12C#N (stereo unspecified)	63.5%
Cn1c2ccccc2c2ccccc21	102%
Oc1ccc([S+](c2ccc(O)cc2)c2ccc(O)cc2)cc1	110%
Nc1cc(N)c2nc(-c3ccccc3)c(NCCc3ccc(Cl)c(Cl)c3)nc2c1	-77.8% (active)
COC(=O)Nc1nc2ccc(C(=O)c3ccccc3N(C)C3COC3)cc2[nH]1	58.6%
CC(O)CN(CC(C)O)N(CC(C)O)CC(C)O (stereo unspecified)	113%

Tested on: OVCAR-3 ovarian
Assay: as above
Conditions: 10 µM unless noted

SMILES	growth
CC(C)(CNC1CCCCC1)OC(=O)c1ccccc1	102%
COC(=O)c1ccc2[nH]c(O)c(C(=Nc3ccc(N(C)C(=O)CN4CCN(C)CC4)cc3)c3ccc4c(c3)OCO4)c2c1	10.9%
O=C(/C=C\c1ccc(NCc2ccc(C(=O)O)cc2)cc1)CCl	72.4%
CCCCCCC(C)N(CC(C)(C)O)C(=O)c1ccc([N+](=O)[O-])cc1 (stereo unspecified)	113%
C=CN(C)S(C)(=O)=O	-14.1% (active)
CCCCCCC(C(=O)OCC)(C(=O)OCC)C1CCCCCC1	117%
CCOC(=O)NC1=NCC(C)(C)S1	97.4%
Cc1ccc2c(c1)C(=O)CCS2	115%
S=C(N/N=C/c1cc(Cl)cc(Cl)c1)NC12CC3CC(CC(C3)C1)C2	58.2%
COC(=O)C(N)CC(C)C (stereo unspecified)	109%
O=C(Nc1ccc(Cl)c(Cl)c1)O/N=C\c1c(Cl)ccc([N+](=O)[O-])c1Cl	-99.3% (active)
O=C(/C=C/c1ccc(Cl)cc1)c1ccc(Cl)cc1	89.7%
O=C(Nc1cccc(Cn2c(=O)[nH]c3ccc(Oc4ncccn4)cc3c2=O)c1)c1cccc(F)c1	84.1%
CC(=O)c1ccc2c(c1)c1ccccc1n2C	108%
CCC(C)CC(N)O (stereo unspecified)	110%
COc1cc2ncnc(-n3ncc4cc(NC(=O)Nc5ccccc5)ccc43)c2cc1OC	36.1%
O=C(O)CS(=O)c1ccc(Cl)cc1 (stereo unspecified)	115%
O=C1C(=O)c2ccccc2C(O)=C1CCCc1ccc(Oc2ccccc2)cc1	49.4%
O=C1C(Br)=CC2C1C1C3CCC3C2(Br)C12OCCO2 (stereo unspecified)	12.5%
CC1(C)NC(=S)NC1=O	112%

SMILES	growth
CCCCCCCCCCC1OC(C)CC(C)O1 (stereo unspecified)	98.3%
O=C1C=C(OCC=C(C(F)(F)F)C(F)(F)F)c2ccccc2C1=O	-19.9% (active)
CCOC1=C(Cl)C(=O)C(OCC)=C(Cl)C1=O	105%
O=C(NCCO)C(F)(F)F	101%
Oc1ccc(Br)cc1/C=N/NC(=S)NC12CC3CC(CC(C3)C1)C2	-26.5% (active)
COc1cc(N2C(=O)C=CC2=O)ccc1N1C(=O)C=CC1=O	104%
c1cc[c]([Bi]([c]2ccccc2)[c]2ccccc2)cc1	105%
O=C(CN1C(=O)NC(c2ccccc2)(c2ccccc2)C1=O)c1ccc(N2CCCC2)cc1	103%
CC(O)CN(CCO)CCN(CCO)CC(C)O (stereo unspecified)	112%
CNc1ccc(Nc2ccc(S(=O)(=O)O)cc2)c2c1C(=O)c1ccccc1C2=O	121%
Cc1ccc(S(=O)(=O)NC(CCC(=O)Nc2ccccc2)C(=O)Nc2ccccc2)cc1 (stereo unspecified)	-42% (active)
COC1(OC)N=C(N)C2(C#N)C3(C(=O)Nc4ccccc43)C12C#N (stereo unspecified)	84%
Cn1c2ccccc2c2ccccc21	107%
Oc1ccc([S+](c2ccc(O)cc2)c2ccc(O)cc2)cc1	114%
Nc1cc(N)c2nc(-c3ccccc3)c(NCCc3ccc(Cl)c(Cl)c3)nc2c1	-91.2% (active)
COC(=O)Nc1nc2ccc(C(=O)c3ccccc3N(C)C3COC3)cc2[nH]1	14.6%
CCOP1(=O)CC(C)=C(Cl)C(P(=O)(O)O)C1 (stereo unspecified)	113%
CCCCCCCCC1OC1CCCCCCCC(=O)O (stereo unspecified)	108%
CC(O)CN(CC(C)O)N(CC(C)O)CC(C)O (stereo unspecified)	109%
